Bioassay records from PubChem BioAssay.
Hits are enriched below; roughly 1.9% of the tested compounds scored in any of these assays.
PLC-gamma1 inh = PLC-gamma1 (human) inhibition, primary screen; AID 720700; hit rate 0.84% among 370,000; P19174; purified PLC-gamma1, fluorogenic substrate, fluorescence; inhibition, % at 12.2 µM; in the data active = inhibition above about 9.5%
bovine MsrA act = activates bovine MsrA enzyme; purified bovine MsrA, absorbance read-out; activation, % at 10.6 µM; hit rate 0.3% among 360,000; AID 602163; in the data active = activation above about 7.5%
MsrA inhibitor = inhibits bovine methionine sulfoxide reductase A; inhibition, % at 15.5 µM; purified bovine MsrA, absorbance read-out; hit rate 0.75% among 360,000; AID 651718
PLC-beta3 inh = inhibitors of human phospholipase C beta3. Purified PLC-beta3, fluorogenic substrate, fluorescence. inhibition, % at 12.2 µM. hit rate 0.18% among 370,000; in the data active = inhibition above about 11%
MsrA conf = confirmation of bovine MsrA inhibitors | inhibition, % at 15.5 µM | AID 651822 | shares compounds with MsrA inhibitor | purified bovine MsrA, absorbance read-out | hit rate 41% among 2,300;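 also: coupled to thioredoxin reductase with NADPH and selenocystamine and DMSO as substrate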
Of the large screens only hits and unclear results are named; the others gave an inactive call (follow-up assays come after a bar, where shown). Rule as the data show it, unless noted: active = inhibition above about 4.5%; inactive = the rest.

CCOC(=O)[C@]12CCCC3=C1N(CCC3)C(=O)[C@@H](CC(=O)N1CCC(c3ccccc3)CC1)C2	none (no result: bovine MsrA act, MsrA inhibitor)
COc1ccc(/C=N/NC(=O)c2c(C)n(C)c3ccc(OC)cc23)c(OC)c1	MsrA inhibitor 4.9 | MsrA conf inactive
CC(C)C[C@H]1COc2cc(Br)ccc2S(=O)(=O)N1Cc1cn(Cc2ccc(Cl)cc2)nn1	none (no result: bovine MsrA act, MsrA inhibitor)
O=C(/C=C/c1ccco1)Nc1ccccc1C(=O)O	none
Cc1ccccc1-c1c(C)oc2cc(O)ccc2c1=O	MsrA inhibitor 4.9 | MsrA conf inactive
Cn1c(-c2ccncc2)nc2ccccc21	none
Cc1c(C(=O)O)cccc1-c1ccc(/C=N/n2cnnc2)o1	MsrA inhibitor 6.5 | MsrA conf 4.7
O=C(O)c1ccc(/C=C(\c2nc3ccccc3[nH]2)c2nc3ccccc3s2)cc1	MsrA inhibitor 5.4 | MsrA conf 5.3
CN(Cc1ccccc1F)C(=O)Cn1c(-c2cncs2)nc2ccccc21	none (no result: bovine MsrA act, MsrA inhibitor)
CCc1nc2ccc(C(=O)N(C)Cc3ccco3)cn2c1N(C)CCCc1ccccc1	none
O=C(COC(=O)CN1C(=O)c2ccccc2C1=O)Nc1ccccc1C(F)(F)F	none
CC1CC(C)(C)CC2(C1)NC(=O)N(CC(=O)OCC(=O)Nc1cc(S(=O)(=O)N3CCCCC3)ccc1Cl)C2=O (stereo unspecified)	none
CCOC(=O)CN1N=C(/C=C/c2ccc(OCC)cc2)CCC1=O	MsrA inhibitor 7.2 | MsrA conf inactive
C/C(=N\Nc1ccccc1[N+](=O)[O-])c1ccccc1O	none
O=C(N/C=N/OCc1ccc(Cl)cc1Cl)NOCc1ncc(C(F)(F)F)cc1Cl	MsrA inhibitor 15 | MsrA conf 11
COc1cc2c(cc1OC)-c1cc(Nc3ccccc3Br)nc(=O)n1CC2	MsrA inhibitor 7.5 | MsrA conf inactive
COc1ccc(NC(=O)Nc2ccc3c(c2)C(=O)N([C@@H](C)CO)C[C@@H](C)[C@@H](CN(C)S(=O)(=O)c2cccs2)O3)cc1	none
C=CCn1c(SCC(=O)Nc2ccc(NC(=O)c3ccco3)c(OC)c2)nnc1-c1ccncc1	none
O=C(CSc1nc2[nH]ncc2c(=O)[nH]1)NCc1ccccc1	none
CCCCn1cnc2c(Sc3c([N+](=O)[O-])ncn3C)nc(N)nc21	MsrA inhibitor 5.2 | MsrA conf inactive
COCCNc1nc(Nc2ccc(C#N)cc2)c2sccc2n1	MsrA inhibitor 5.1 | MsrA conf inactive
COc1ccc2cc(C(=O)N/N=C/c3cc(OC)c(OC)c(OC)c3)[nH]c2c1	MsrA inhibitor 5.8 | MsrA conf 6.4
COc1ccc(-n2c(SCC(=O)Nc3ccc4c(c3)OCCO4)nnc2-c2ccccc2)cc1	none (no result: bovine MsrA act, MsrA inhibitor)
CCN(CC)c1ccc(/C=N/NC(=O)C2CC2)cc1	MsrA inhibitor 5.8 | MsrA conf 5.5
Cc1cc(C)c(C)c(S(=O)(=O)N2CCC(C(=O)NCCCN3CCOCC3)CC2)c1C	none
COC(=O)N/N=C/c1cc(OC)c(O)c([N+](=O)[O-])c1	none
O=C1/C(=C/C=C/c2ccco2)SC(=S)N1NS(=O)(=O)c1ccccc1	none
CC1CC(C)CN(c2nc(NCc3ccco3)nc(N)c2[N+](=O)[O-])C1 (stereo unspecified)	none
Cc1cc(N/C=C/C(=O)c2cccc3ccccc23)no1	MsrA inhibitor 4.7 | MsrA conf inactive
O=C(NN1C(=O)NC2(CCCCC2)C1=O)c1cc(F)cc(F)c1	none
Cc1ccc(-n2c(SCC(=O)c3ccc4c(c3)OCO4)nc3ccccc3c2=O)cc1	none (no result: bovine MsrA act, MsrA inhibitor)
CC(C)CNC(=O)OCc1cn(Cc2ccc(F)c(F)c2)nn1	none (no result: bovine MsrA act, MsrA inhibitor)
[O-]C1=N/[N+](=C/c2ccccc2)CC1	none
C/C(=C\C=C\c1ccccc1)C(=O)c1c(C)cc(C)[nH]c1=O	MsrA inhibitor 7.4 | MsrA conf 5.9
COc1cc2c(cc1OC)C(=S)NC1(CCCC1)C2	MsrA inhibitor 6.1 | MsrA conf inactive
N#Cc1ccc(Cn2ccc3ccc(-c4ccc5ccn(C(=O)C6CC6)c5c4)cc32)cc1	none (no result: bovine MsrA act, MsrA inhibitor)
COc1cc(/C=C/c2nc3ccccc3c(=O)[nH]2)ccc1O	MsrA inhibitor 7.0 | MsrA conf inactive
O=C1CN(C(=O)c2cccc(Br)c2)c2ccccc2N1	none
O=C(Nc1cccc(C(=O)O)c1)/C(=C\c1ccc2c(c1)OCO2)NC(=O)c1ccc(Br)o1	none
CSc1ccc(/C=C/C(=O)OCC(=O)NC(C)C)cc1	MsrA inhibitor 5.5 | MsrA conf inactive
C=CCn1c(SCC(=O)Nc2cc(OC)c(NC(=O)c3ccco3)cc2OC)nnc1-c1ccncc1	MsrA inhibitor 4.7 | MsrA conf inactive
COC(=O)[C@]12C[C@H](CC(=O)NCC3CCCCC3)C(=O)N(Cc3ccc4c(c3)OCO4)C1=C[C@H](C(C)(C)C)O[C@@H]2C	none (no result: bovine MsrA act)
COc1cc(/C=N/NC(=O)c2nc3ccccn3c2C)cc(OC)c1O	MsrA inhibitor 6.3 | MsrA conf 5.1
COc1ccccc1C(=O)N1CCC2CCNC2C1 (stereo unspecified)	none (no result: bovine MsrA act)
COc1cc2c(cc1OC)-c1cc(Nc3ccc4c(c3)OCCO4)nc(=O)n1CC2	MsrA inhibitor 5.1 | MsrA conf inactive
COc1cc2c(cc1OC)-c1cc(Nc3ccccc3)nc(=O)n1CC2	MsrA inhibitor 5.1 | MsrA conf inactive
O=C1NC(=O)/C(=C\c2ccc(OCc3cccc(C(=O)O)c3)c(Cl)c2)N1	MsrA inhibitor 5.3 | MsrA conf inactive
COc1ccc(/C=C/C(=O)Nc2ccccc2C(=O)O)cc1OC	MsrA inhibitor 5.2 | MsrA conf 5.4
Cc1ccc(/C=C2\SC(N3CCCCC3)=NC2=O)cc1	MsrA inhibitor 5.0 | MsrA conf 4.8
CCOc1cc(/C=C2/NC(=O)NC2=O)cc(Br)c1OCc1ccc(C(=O)O)cc1	MsrA inhibitor 6.2 | MsrA conf inactive
Cn1cc(C(=O)N/N=C/c2cccs2)c2ccccc21	MsrA inhibitor 5.2 | MsrA conf 5.2
O=C(O)CCC(=O)Nc1ccc(/C=C/C(=O)C2CC2)cc1	MsrA inhibitor 7.3 | MsrA conf inactive
O=C(Nc1ccc(C(=O)O)cc1)/C(=C\c1ccc2c(c1)OCO2)NC(=O)c1ccc(Br)o1	MsrA inhibitor 5.1 | MsrA conf inactive
O=C1/C(=C/c2ccc(C(=O)O)cc2)CCC/C1=C\c1ccc(C(=O)O)cc1	MsrA inhibitor 8.8 | MsrA conf 6.6
CCCCNC(=O)Cn1cnc2sc(C)c(S(=O)(=O)N3CCN(c4ccccc4OC)CC3)c2c1=O	none
O=C(CCCN1C(=O)S/C(=C\c2ccccc2)C1=O)NNC(=O)c1ccccc1O	MsrA inhibitor 4.7 | MsrA conf inactive
COc1ccc(/C=C/C(=O)c2ccc[nH]2)cc1OC	MsrA inhibitor 5.4 | MsrA conf inactive
O=C1C=C(N2CCOCC2)CO1	none
COC1=CC(=O)OC(c2cccc([N+](=O)[O-])c2)C1 (stereo unspecified)	none (no result: bovine MsrA act)
NCC(=O)Nc1ccc(Cl)cc1C(=O)c1ccc[nH]1	MsrA inhibitor 5.0 | MsrA conf inactive
CC(C)NC(=O)C1(C)CCCN1C/C=C/c1ccccc1 (stereo unspecified)	none
C#Cc1cccc(Nc2nc(NCCOC)nc3ccsc23)c1	MsrA inhibitor 12 | MsrA conf 11
